Among all 68,000 compounds or so, about 2,700 (4%) showed an effect of 50% or more. This excerpt belongs to a sample that is enriched for strong results.

Results on 51 molecules are retold here after ChEMBL document CHEMBL4513216, “Probing the Open Global Health Chemical Diversity Library for Multistage-Active Starting Points for Next-Generation Antimalarials” (ACS Infect Dis, 2020).

The experiment relates to Plasmodium berghei. Description: Screen against P. berghei liver stage (PbLuc), transformed with Luciferase, at 2uM. The class given is functional, HepG2. The following applies: tested at 2 uM.
As for `CCOc1ccc(C(=O)N(Cc2cnn(C)c2)C(C)C)cc1OCC`, the INHIBITION came to 23.42%.
Turning to `Cc1noc(-c2ccnc(Oc3cccc(CN4CCCC4)c3F)c2)n1`, the INHIBITION is given as 43.15%.
Consider `CC(C)(C)CC(=O)N1C[C@@H]2C[C@@H]1CN2`, for which the INHIBITION was 74.88%.
With `CC(C)c1nc(CN(C)C2CCN(Cc3nnc(C4CC4)o3)C2)no1` (stereo unspecified) the figure was 37.9%; with `c1ccc(-c2nnc(N3CCCC4(CCOC4)C3)s2)cc1` (stereo unspecified), -21.39%; with `Cc1cc(C)n(CCN2CCC(N(C)Cc3noc(C4CC4)n3)C2)n1` (stereo unspecified), 12.66%.
With `CN(Cc1ccc(F)cc1F)CC(C)(CO)CO` the figure was 38.67%.
With `CCN(CC)c1ncc2c(c1C(=O)O)CCN(C1CCOC1)C2` (stereo unspecified) the figure was 24.51%; with `Cc1cc(-c2cnn(CCNC(=O)c3cc[nH]n3)c2C2CC2)on1`, -2.47%; with `CN(C)CCOCc1cncc2c1CCN(C(=O)c1cscn1)C2`, -30.85%.
With `CCN(Cc1noc(C2CCC2)n1)C(=O)c1cnc2ccccc2c1`, the INHIBITION amounted to 19.53%.
As for `Cc1nc(C)n(CC2CCCN2CC(=O)Nc2cc(C)on2)n1` (stereo unspecified), the figure is -1.02%; as for `C[S+]([O-])c1nncn1CC(=O)c1ccc(Cl)c(Cl)c1` (stereo unspecified), 20.66%.
As for `CC(C)N1CCOC(CC(=O)N2CCCN(Cc3ccncc3)CC2)C1` (stereo unspecified), the figure is 18.22%; as for `Cc1ccc(Oc2c(F)cccc2OC[C@@H](N)CC(C)C)cc1`, 16.01%; as for `CNC(=O)[C@@H](C1CCCCC1)N1CCC[C@H]1C(=O)N(C)CCN(C)C`, 27.65%.
Take `COc1cc(C)ccc1C(=O)N1CCC2(CCC(=O)N(C(C)C)C2)CC1`: the INHIBITION was -4.62%.
With `COC(=O)c1ccc(S(=O)(=O)N(C)CC(N)=O)c(Cl)c1` the figure was -3.54%; with `CCc1[nH]c2c(CNC(=O)C3CCS(=O)(=O)CC3)cc(C)cc2c1C`, 13.65%; with `CC(=O)N1CCCN(C(=O)NCc2cc[nH]n2)CC1`, -27.69%.
As for `N#Cc1ccc(CS(=O)(=O)NC(=O)c2ccc3c(c2)COC3)cc1`, the figure is -14.32%; as for `CN(Cc1cncs1)C1CCN(C(=O)OC(C)(C)C)CC1`, 12.83%; as for `O=C(Nc1ccccc1)c1nn(C2CCS(=O)(=O)C2)c2c1CCCC2` (stereo unspecified), 73.37%.
With `CCc1c(C)[nH]c(C(C)(C)N)nc1=O` the figure was -33.81%; with `COc1ccc(-c2c(C)nn3c(=N)c(C#N)n[nH]c23)cc1OC`, 1.04%; with `Cc1nccn1-c1ccc(C(C)Nc2cnn(C)c(=O)c2Cl)cc1` (stereo unspecified), 39.58%.
Take `CC1CCN(C(=O)[C@@H]2C[C@@H]3CCN(Cc4nccs4)C[C@H]3O2)CC1`: the INHIBITION was 31.76%.
As for `CNC(=O)c1cccc(NCCOc2ccc(CC#N)cc2)c1C`, the figure is 34.46%; as for `Cc1cnc(CCNc2cccc(CC3CCCNC3)n2)s1` (stereo unspecified), 23.7%; as for `CC(C)OCCCNC(=O)c1c(-n2cnnn2)sc2c1CCCC2`, 49.57%.
As for `CCn1cnnc1CNC(=O)N1CCC(O)CC1`, the figure is -0.05%; as for `CCOc1cc(C(=O)NS(=O)(=O)c2cccc(C#N)c2)ccc1OC`, 64.16%.
`O=C(CCc1ccccc1Br)NCC(=O)NCc1ccccc1`: the INHIBITION is on record as -13.34%.
With `CNC(=O)c1cccnc1NCc1ccc(Cn2ccnc2)cc1` the figure was 71.57%.
As for `COC[C@]1(O)CCN(Cc2cnc(N(C)C)nc2)CC1(C)C`, the figure is 10.24%; as for `O=C(NCC1(O)CCC1)NC(c1cc(F)ccc1F)C1CC1` (stereo unspecified), -5.74%; as for `O=C(CC1CC1)NC[C@]12COC[C@H]1CN(c1ncccn1)C2`, 22.36%.
As for `CCNC(=O)C(C)NC(=O)Nc1ccccc1SCC` (stereo unspecified), the figure is 60.13%; as for `O=C(c1ccccn1)N1CCCC(c2ncncc2-c2ccncc2)C1` (stereo unspecified), 39.9%; as for `CC(=O)Nc1ccc(CN2CCOC2=O)cc1`, 55.66%.
Turning to `COCC(=O)N1C[C@H]2CNC[C@@]2(C(=O)NCc2nc(C)cc(C)n2)C1`, the INHIBITION came out at 67.44%.
With `CCN1CCNC(=O)C12CCN(S(=O)(=O)c1ccccc1)CC2`, the INHIBITION is listed as -2%.
For the molecule `NC(=O)Nc1cccc(CNC(=O)CCCc2ccccc2)c1`, the INHIBITION was 3.01%.
As to `COc1cccc(C(=O)C2CCCN(c3cc(C#N)ccn3)C2)c1` (stereo unspecified), the INHIBITION is recorded as -45.86%.
With `Cc1ncc(CN2CCN(C(=O)N(C)C)[C@@H]3CS(=O)(=O)C[C@@H]32)cn1` the figure was 55.99%; with `O=C([C@@H]1CCO[C@@H]2CCN(CC3CC3)C[C@H]21)N1CCCC1`, -16.33%.
With `O=C(COC[C@@]12CCC[C@@H]1CN(C1CCC1)C2)N1CCCC1` the figure was 51.27%; with `Cn1ccnc1CN1CCC2(CC1)COC2`, 24.23%; with `CCOc1cccnc1C(=O)N1CC=C(c2ccc(O)cc2)CC1`, 7.46%.
With `CC(c1nnc(-c2cccs2)o1)N1CCc2cncnc2C1` (stereo unspecified) the figure was -9.5%; with `COc1ccc(F)cc1C(=O)N1CCCC(CNS(C)(=O)=O)C1` (stereo unspecified), -42.84%.
